The source of these data is the supplement of paper PMC6522484.

Molecules are shown by their SMILES. ± gives the standard deviation of the averaged measurements.

In assay [1] the test system is DLD1. Nature of the assay: cell viability (CellTiter-Glo) relative to plate median (fraction of plate median); higher = more viable cells. The following applies: 5 µM; treatment time 24 h; reporter: 7TFP. Put shortly:
(§1)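 Library compounds, at a final 5 µM, stayed on reporter cells for 24 h. The cells were colorectal cancer lines stably transduced with lentiviral TCF/Wnt firefly luciferase reporters, seeded in 384-well plates 24 h before dosing. Firefly luciferase or CellTiterGlo luminescence from parallel plates was normalised to the plate median in webcellHTS2 (additive, no log transformation), and two independent replicates were averaged.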
For orientation: Cellular ATP, detected with luciferase, serves as a proxy for viable cell number.

The subject of a further assay is HCT116. Described as above. The settings on record: 5 µM; treatment time 24 h; reporter: TCF4/Wnt. Put shortly: as §1
Assay [2] deals with SW480. The assay is described as above. The settings on record: 5 µM; treatment time 24 h; reporter: 7TFP. The method, boiled down: as §1
Assay [3] concerns DLD1. Nature of the assay: TCF/Wnt firefly luciferase reporter signal relative to plate median (fraction of plate median); higher = higher Wnt reporter signal. The settings on record: 5 µM; treatment time 24 h; reporter: 7TFP. Put shortly: as §1
Background: In a reporter assay the amount or activity of a reporter protein is the signal.

In assay [4] the test system is SW480. The description is as above. The settings on record: 5 µM; treatment time 24 h; reporter: 7TFP. Put shortly: as §1

As for `CN(N=O)C(=O)N[C@H]1C(O)O[C@H](CO)[C@@H](O)[C@@H]1O` (mixture of isomers), the cell viability with DLD1 [1] turned out to be 0.999 ± 0.03; with HCT116 it was 1.03 ± 0.064; with SW480 [2], 1.08 ± 0.021. Further, the “TCF/Wnt firefly luciferase reporter signal” value worked out at 0.962 ± 0.15 in the assay on DLD1 [3] and 1.005 ± 0.0071 in the assay with SW480 [4].

On to `COC(=O)Nc1nc2cc(C(=O)c3ccccc3)ccc2[nH]1`, for which the figures for the cell viability in the assay with DLD1 [1], with HCT116 and in the assay with SW480 [2] were 0.884 ± 0.069, 0.801 ± 0.1 and 1 ± 0.028, respectively. Besides, the “TCF/Wnt firefly luciferase reporter signal” value in the assay on DLD1 [3] was 0.896 ± 0.027; in the assay with SW480 [4] it was 0.94 ± 0.023.

Regarding `CCCCCCCCCCCCCCCC[N+](C)(C)C`, the values for the cell viability in the assay with DLD1 [1], in the assay on HCT116 and with SW480 [2] were 0.9465 ± 0.0021, 0.907 ± 0.093 and 0.969 ± 0.12, respectively. Further, the “TCF/Wnt firefly luciferase reporter signal” value with DLD1 [3] was found to be 0.754 ± 0.12; in the assay on SW480 [4], 0.701 ± 0.093.

For `CC1(C)[C@@H](OC(=O)CCC(=O)O)CC[C@]2(C)[C@H]3C(=O)C=C4[C@@H]5C[C@@](C)(C(=O)O)CC[C@]5(C)CC[C@@]4(C)[C@]3(C)CC[C@@H]12`, the cell viability with DLD1 [1] is 1 ± 0.011; in the assay on HCT116, 1.02 ± 0.035; in the assay with SW480 [2] it was 1.06 ± 0.014. Further, the “TCF/Wnt firefly luciferase reporter signal” value in the assay with DLD1 [3] was 1.09; in the assay with SW480 [4], 1.01.

For `CCCCOc1ccc(OCCCN2CCOCC2)cc1`, the cell viability was 0.904 ± 0.086 with DLD1 [1], 0.976 ± 0.077 with HCT116 and 0.975 ± 0.011 with SW480 [2]. Also, the entries for the “TCF/Wnt firefly luciferase reporter signal” value in the assay with DLD1 [3] and in the assay with SW480 [4] were 0.993 ± 0.11 and 1.06 ± 0.014, respectively.

Take `CN1CCN(C2=Nc3cc(Cl)ccc3Nc3ccccc32)CC1`: the cell viability in the assay with DLD1 [1] turned out to be 1.12 ± 0.071; with HCT116, 1.05 ± 0.1; with SW480 [2] it was 1.005 ± 0.0071. Moreover, the “TCF/Wnt firefly luciferase reporter signal” value with DLD1 [3] turned out to be 0.916 ± 0.058; in the assay with SW480 [4], 0.97 ± 0.043.

Consider `O=C(/C=C(\O)c1ccccc1)c1ccccc1O` [2',beta-DIHYDROXYCHALCONE], for which the cell viability in the assay with DLD1 [1] was found to be 1.07 ± 0.16; with HCT116 it was 1.17 ± 0.16; in the assay with SW480 [2] it was 1.08 ± 0.014. The “TCF/Wnt firefly luciferase reporter signal” value with DLD1 [3] came to 1.01 ± 0.17; with SW480 [4], 1.1 ± 0.021.

On to `Cc1ccc(-c2cc(C(F)(F)F)nn2-c2ccc(S(N)(=O)=O)cc2)cc1`, for which the cell viability with DLD1 [1] stood at 0.972 ± 0.097; in the assay on HCT116 it was 1.02 ± 0.087; in the assay on SW480 [2], 0.987 ± 0.047. For the same compound, the “TCF/Wnt firefly luciferase reporter signal” value with DLD1 [3] worked out at 0.919 ± 0.013; in the assay with SW480 [4], 0.947 ± 0.04.

In the case of `CCCCC(=O)O[C@]1(C(=O)CO)CC[C@H]2[C@@H]3CCC4=CC(=O)CC[C@]4(C)[C@H]3[C@@H](O)C[C@@]21C`, the cell viability is 0.981 ± 0.084 with DLD1 [1], 1.02 ± 0.11 with HCT116 and 0.96 ± 0.013 in the assay with SW480 [2]. Further, the “TCF/Wnt firefly luciferase reporter signal” value in the assay on DLD1 [3] worked out at 1.02 ± 0.11; in the assay on SW480 [4], 0.997 ± 0.061.

For `CC(=O)c1ccc2c(c1)N(CCCN(C)C)c1ccccc1S2`, the cell viability with DLD1 [1] was determined as 0.976 ± 0.048; in the assay with HCT116, 0.931 ± 0.037; with SW480 [2], 0.964 ± 0.016. Also, the “TCF/Wnt firefly luciferase reporter signal” value in the assay with DLD1 [3] came to 1.06 ± 0.2; in the assay with SW480 [4] it was 0.913 ± 0.12.

Take `COc1cccc2c1C(=O)c1c(O)c3c(c(O)c1C2=O)C[C@@](O)(C(=O)CO)C[C@@H]3O[C@H]1C[C@H](N)[C@H](O)[C@H](C)O1`: the values for the cell viability in the assay with DLD1 [1], in the assay on HCT116 and with SW480 [2] were 1.04 ± 0.059, 0.67 ± 0.22 and 1.08 ± 0.035, respectively. Further, the “TCF/Wnt firefly luciferase reporter signal” value turned out to be 1.09 ± 0.099 in the assay on DLD1 [3] and 0.682 ± 0.11 in the assay on SW480 [4].

As to `Cc1cc(O)cc(O)c1C(=O)O`, the figures for the cell viability in the assay on DLD1 [1], in the assay with HCT116 and in the assay on SW480 [2] were 1.03 ± 0.035, 1.07 ± 0.1 and 1.03 ± 0.014, respectively. The “TCF/Wnt firefly luciferase reporter signal” value in the assay on DLD1 [3] was found to be 1 ± 0.05; with SW480 [4] it was 0.925 ± 0.039.

`O=C(/C=C/c1ccc(O)c(O)c1)OCCc1ccccc1`: the cell viability in the assay on DLD1 [1] is 0.892 ± 0.031; in the assay on HCT116, 0.94 ± 0.039; with SW480 [2], 0.963 ± 0.023. In addition, the “TCF/Wnt firefly luciferase reporter signal” value was found to be 0.948 ± 0.059 in the assay with DLD1 [3] and 0.9925 ± 0.0078 in the assay on SW480 [4].

On to `C[C@H]1[C@H](C)CC[C@]2(CO)CC[C@]3(C)C(=CC[C@@H]4[C@@]5(C)CC[C@H](O)C(C)(C)[C@@H]5CC[C@]43C)[C@H]12`, for which the figures for the cell viability with DLD1 [1], with HCT116 and with SW480 [2] were 1 ± 0.042, 1.02 ± 0.12 and 1 ± 0.05, respectively. In addition, the “TCF/Wnt firefly luciferase reporter signal” value worked out at 0.871 ± 0.16 in the assay on DLD1 [3] and 0.915 ± 0.048 in the assay with SW480 [4].

`CCCNC(=O)NS(=O)(=O)c1ccc(Cl)cc1`: the cell viability in the assay with DLD1 [1] is 1.03 ± 0.11; in the assay on HCT116, 0.991 ± 0.042; in the assay with SW480 [2], 1.07 ± 0.2. Moreover, the “TCF/Wnt firefly luciferase reporter signal” value was 0.968 ± 0.013 with DLD1 [3] and 0.945 ± 0.016 in the assay on SW480 [4].
